What is called inhibition is the drop in the measured response relative to a control, in per cent.

These results are taken from ChEMBL document CHEMBL1961873, “Compounds: GSK PKIS; Assays: Nanosyn kinase panel” (2012).

In test [1] the target is T1, Tyrosine-protein kinase ITK/TSK (Homo sapiens) (UniProt Q08881).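 Also: values are mean percent inhibition of ITK from the GSK PKIS screen.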
T1 sequence (whole entry): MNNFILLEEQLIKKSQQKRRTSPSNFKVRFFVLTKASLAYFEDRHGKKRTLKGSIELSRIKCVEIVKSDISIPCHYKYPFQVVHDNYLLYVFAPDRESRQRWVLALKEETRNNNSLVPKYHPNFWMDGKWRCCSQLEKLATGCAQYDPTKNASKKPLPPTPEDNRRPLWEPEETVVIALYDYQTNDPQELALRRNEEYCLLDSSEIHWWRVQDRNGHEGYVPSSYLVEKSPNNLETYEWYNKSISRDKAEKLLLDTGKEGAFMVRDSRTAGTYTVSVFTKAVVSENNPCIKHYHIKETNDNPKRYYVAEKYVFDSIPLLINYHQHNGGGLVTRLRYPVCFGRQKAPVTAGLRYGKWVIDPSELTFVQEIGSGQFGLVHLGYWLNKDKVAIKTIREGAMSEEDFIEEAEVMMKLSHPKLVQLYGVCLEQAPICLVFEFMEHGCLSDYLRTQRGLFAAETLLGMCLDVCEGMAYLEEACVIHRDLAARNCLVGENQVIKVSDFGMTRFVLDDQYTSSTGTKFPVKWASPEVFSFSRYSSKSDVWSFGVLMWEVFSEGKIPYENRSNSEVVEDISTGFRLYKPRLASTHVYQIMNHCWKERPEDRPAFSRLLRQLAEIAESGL
As to conditions: at 1 µM.

Test [2] addresses Tyrosine-protein kinase JAK1 (Homo sapiens) (UniProt P23458). To be noted: at 0.1 µM.
Test [3] shares this target. As to conditions: at 1 µM.
Test [4] addresses Tyrosine-protein kinase JAK2 (Homo sapiens) (UniProt O60674). As to conditions: at 0.1 µM.
Test [5] shares this target. To be noted: at 1 µM.
Test [6] concerns the target T2, Tyrosine-protein kinase JAK3 (Homo sapiens) (UniProt P52333).
T2 sequence (whole entry): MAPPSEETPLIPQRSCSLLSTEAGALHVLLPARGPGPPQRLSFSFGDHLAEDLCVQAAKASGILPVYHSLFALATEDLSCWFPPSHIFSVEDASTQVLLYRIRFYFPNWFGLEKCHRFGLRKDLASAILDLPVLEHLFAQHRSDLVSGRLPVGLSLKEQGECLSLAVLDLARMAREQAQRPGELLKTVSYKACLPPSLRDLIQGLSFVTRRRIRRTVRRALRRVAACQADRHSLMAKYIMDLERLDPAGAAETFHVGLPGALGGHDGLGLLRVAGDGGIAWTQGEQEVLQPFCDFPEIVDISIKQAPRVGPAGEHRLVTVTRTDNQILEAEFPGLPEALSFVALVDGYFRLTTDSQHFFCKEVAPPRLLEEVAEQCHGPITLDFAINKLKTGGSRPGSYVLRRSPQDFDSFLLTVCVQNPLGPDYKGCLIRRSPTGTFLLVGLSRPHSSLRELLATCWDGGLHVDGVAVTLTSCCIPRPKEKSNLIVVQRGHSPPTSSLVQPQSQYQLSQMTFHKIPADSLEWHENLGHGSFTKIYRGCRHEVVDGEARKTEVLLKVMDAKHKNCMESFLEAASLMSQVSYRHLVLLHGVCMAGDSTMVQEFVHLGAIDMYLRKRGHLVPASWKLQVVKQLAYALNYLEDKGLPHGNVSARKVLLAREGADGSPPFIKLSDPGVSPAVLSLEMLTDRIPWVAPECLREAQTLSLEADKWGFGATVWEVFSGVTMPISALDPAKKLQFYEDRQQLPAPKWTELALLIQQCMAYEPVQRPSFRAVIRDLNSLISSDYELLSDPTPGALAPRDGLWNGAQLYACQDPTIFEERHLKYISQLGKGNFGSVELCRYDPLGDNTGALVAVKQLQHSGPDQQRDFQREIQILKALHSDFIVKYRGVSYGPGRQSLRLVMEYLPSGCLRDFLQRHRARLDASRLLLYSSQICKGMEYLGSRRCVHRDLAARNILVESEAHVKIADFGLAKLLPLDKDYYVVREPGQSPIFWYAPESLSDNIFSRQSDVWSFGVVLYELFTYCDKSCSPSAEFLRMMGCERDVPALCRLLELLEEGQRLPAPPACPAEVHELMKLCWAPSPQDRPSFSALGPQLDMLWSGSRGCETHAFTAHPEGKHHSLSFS
As to conditions: at 0.1 µM.

The target in test [7] is T2, Tyrosine-protein kinase JAK3 (Homo sapiens). To be noted: at 1 µM.
Test [8] has as its target Vascular endothelial growth factor receptor 2 (Homo sapiens) (UniProt P35968). To be noted: at 0.1 µM.
For test [9] the target is unchanged. As to conditions: at 1 µM.
For test [10], the target named is Mast/stem cell growth factor receptor Kit (Homo sapiens) (UniProt P10721). As to conditions: at 0.1 µM.
For test [11] the target is unchanged. As to conditions: at 1 µM.
In test [12] the test system is Mast/stem cell growth factor receptor Kit (Homo sapiens), P10721 [D816V]. To be noted: at 0.1 µM.
The test system is the same in test [13]. To be noted: at 1 µM.
The subject of test [14] is Mast/stem cell growth factor receptor Kit (Homo sapiens), P10721 [T670I]. As to conditions: at 0.1 µM.
For test [15] the test system is unchanged. As to conditions: at 1 µM.
In test [16] the test system is Mast/stem cell growth factor receptor Kit (Homo sapiens), P10721 [V560G]. To be noted: at 1 µM.
The target of test [17] is Tyrosine-protein kinase Lck (Homo sapiens) (UniProt P06239). To be noted: at 0.1 µM.
Test [18] shares this target. To be noted: at 1 µM.
The target in test [19] is Leukocyte tyrosine kinase receptor (Homo sapiens) (UniProt P29376). To be noted: at 0.1 µM.
Test [20] has as its system Mast/stem cell growth factor receptor Kit (Homo sapiens), P10721 [V560G]. As to conditions: at 0.1 µM.

Sequence of Mast/stem cell growth factor receptor Kit (Homo sapiens), P10721 [T670I] (P10721 whole entry T670I): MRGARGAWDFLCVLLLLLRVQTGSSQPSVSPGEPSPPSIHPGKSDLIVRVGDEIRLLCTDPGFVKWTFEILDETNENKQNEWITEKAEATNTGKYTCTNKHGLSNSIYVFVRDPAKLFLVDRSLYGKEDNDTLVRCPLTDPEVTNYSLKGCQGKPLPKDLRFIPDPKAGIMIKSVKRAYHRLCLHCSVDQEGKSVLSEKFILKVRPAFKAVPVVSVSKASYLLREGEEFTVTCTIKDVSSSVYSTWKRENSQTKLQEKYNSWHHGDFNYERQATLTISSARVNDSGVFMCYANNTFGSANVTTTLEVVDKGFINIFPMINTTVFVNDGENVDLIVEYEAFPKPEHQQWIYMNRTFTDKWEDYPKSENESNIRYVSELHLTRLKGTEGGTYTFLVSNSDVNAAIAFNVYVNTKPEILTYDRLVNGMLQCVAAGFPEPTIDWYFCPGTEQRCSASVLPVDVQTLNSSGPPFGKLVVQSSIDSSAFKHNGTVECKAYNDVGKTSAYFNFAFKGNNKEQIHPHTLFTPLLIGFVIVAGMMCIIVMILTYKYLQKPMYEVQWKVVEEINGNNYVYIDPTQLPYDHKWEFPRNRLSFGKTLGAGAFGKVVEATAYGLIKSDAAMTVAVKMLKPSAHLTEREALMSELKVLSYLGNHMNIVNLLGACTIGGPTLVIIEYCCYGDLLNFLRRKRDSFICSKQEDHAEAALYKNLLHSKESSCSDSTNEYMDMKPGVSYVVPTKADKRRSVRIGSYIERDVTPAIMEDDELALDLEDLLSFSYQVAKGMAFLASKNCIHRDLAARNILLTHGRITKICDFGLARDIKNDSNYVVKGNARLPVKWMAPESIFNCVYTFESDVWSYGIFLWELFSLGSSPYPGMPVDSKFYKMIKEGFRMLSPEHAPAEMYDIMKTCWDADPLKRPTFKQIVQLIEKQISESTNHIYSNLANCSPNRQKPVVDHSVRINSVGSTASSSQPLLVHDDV
Sequence of Mast/stem cell growth factor receptor Kit (Homo sapiens), P10721 [V560G] (P10721 whole entry V560G): as the sequence (P10721 whole entry T670I) above, with V560G, I670T counted along it
Sequence of Vascular endothelial growth factor receptor 2 (Homo sapiens) (P35968 whole entry): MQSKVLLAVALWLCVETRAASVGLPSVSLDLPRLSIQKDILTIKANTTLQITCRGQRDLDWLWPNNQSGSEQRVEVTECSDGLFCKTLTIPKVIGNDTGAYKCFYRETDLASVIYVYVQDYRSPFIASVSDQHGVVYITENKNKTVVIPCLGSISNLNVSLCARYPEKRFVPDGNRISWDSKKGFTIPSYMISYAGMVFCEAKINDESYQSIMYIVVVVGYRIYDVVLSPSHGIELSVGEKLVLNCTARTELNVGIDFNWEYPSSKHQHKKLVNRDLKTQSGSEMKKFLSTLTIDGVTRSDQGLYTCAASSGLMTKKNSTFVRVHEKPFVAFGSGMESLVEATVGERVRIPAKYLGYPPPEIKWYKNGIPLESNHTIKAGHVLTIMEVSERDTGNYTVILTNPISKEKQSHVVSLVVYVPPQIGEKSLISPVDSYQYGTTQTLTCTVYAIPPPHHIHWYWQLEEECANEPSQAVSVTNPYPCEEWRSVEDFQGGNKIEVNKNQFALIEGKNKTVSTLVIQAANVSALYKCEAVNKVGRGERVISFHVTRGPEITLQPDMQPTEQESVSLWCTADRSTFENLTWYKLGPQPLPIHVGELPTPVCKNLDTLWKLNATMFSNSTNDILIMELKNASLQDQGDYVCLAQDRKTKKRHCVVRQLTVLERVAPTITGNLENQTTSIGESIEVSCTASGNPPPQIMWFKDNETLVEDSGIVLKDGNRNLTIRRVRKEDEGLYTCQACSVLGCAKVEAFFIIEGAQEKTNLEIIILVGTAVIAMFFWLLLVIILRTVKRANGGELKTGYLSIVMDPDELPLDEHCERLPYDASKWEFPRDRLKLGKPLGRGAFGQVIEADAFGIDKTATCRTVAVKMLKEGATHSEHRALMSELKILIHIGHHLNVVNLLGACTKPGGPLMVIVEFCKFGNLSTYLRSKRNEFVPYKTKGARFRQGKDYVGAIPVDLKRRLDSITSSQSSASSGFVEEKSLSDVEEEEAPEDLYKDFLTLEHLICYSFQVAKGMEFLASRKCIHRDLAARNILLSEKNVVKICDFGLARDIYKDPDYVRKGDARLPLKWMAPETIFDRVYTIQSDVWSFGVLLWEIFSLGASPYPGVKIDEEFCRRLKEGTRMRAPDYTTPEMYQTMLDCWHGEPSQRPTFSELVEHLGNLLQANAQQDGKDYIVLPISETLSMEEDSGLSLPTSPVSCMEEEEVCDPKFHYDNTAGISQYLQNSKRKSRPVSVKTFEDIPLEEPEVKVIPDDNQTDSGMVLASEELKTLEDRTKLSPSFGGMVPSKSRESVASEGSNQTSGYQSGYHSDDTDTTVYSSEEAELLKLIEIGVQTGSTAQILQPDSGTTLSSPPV
Sequence of Tyrosine-protein kinase Lck (Homo sapiens) (P06239 2-509 limits assumed): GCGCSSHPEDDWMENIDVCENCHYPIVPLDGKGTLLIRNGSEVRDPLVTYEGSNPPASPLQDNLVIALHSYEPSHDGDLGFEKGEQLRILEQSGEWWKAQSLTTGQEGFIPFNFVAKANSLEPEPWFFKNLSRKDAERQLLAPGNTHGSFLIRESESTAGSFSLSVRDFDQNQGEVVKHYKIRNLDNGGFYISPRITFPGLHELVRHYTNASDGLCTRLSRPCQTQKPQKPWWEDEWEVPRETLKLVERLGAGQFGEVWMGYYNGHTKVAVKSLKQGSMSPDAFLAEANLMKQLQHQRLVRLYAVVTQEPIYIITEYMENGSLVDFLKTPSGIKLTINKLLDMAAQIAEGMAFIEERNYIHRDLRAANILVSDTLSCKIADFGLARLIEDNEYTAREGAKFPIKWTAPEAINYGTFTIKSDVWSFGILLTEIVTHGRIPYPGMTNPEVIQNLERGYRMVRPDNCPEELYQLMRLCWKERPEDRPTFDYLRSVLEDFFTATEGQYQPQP
Sequence of Leukocyte tyrosine kinase receptor (Homo sapiens) (P29376 whole entry): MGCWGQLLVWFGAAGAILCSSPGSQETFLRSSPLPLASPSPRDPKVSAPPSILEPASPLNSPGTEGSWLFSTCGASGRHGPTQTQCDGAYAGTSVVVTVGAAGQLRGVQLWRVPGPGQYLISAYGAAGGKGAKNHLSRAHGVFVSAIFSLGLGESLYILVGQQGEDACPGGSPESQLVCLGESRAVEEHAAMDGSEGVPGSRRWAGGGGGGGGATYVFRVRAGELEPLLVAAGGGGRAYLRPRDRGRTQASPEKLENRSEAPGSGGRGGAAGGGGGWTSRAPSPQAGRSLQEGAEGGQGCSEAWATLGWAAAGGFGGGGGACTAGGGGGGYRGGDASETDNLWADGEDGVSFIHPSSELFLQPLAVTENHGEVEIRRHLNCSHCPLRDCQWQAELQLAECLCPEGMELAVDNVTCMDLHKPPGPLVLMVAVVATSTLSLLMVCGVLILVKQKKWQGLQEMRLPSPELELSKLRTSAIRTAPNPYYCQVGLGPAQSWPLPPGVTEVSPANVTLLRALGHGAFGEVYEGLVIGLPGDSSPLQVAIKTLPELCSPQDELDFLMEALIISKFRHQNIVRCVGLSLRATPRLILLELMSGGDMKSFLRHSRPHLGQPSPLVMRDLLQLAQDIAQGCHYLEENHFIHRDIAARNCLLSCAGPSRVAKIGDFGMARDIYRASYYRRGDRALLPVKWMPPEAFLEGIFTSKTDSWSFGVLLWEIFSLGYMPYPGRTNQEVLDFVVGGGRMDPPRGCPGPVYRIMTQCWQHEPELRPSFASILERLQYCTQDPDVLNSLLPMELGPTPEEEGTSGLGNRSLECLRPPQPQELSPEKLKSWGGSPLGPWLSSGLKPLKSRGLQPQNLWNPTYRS
Sequence of Tyrosine-protein kinase JAK2 (Homo sapiens) (O60674 whole entry): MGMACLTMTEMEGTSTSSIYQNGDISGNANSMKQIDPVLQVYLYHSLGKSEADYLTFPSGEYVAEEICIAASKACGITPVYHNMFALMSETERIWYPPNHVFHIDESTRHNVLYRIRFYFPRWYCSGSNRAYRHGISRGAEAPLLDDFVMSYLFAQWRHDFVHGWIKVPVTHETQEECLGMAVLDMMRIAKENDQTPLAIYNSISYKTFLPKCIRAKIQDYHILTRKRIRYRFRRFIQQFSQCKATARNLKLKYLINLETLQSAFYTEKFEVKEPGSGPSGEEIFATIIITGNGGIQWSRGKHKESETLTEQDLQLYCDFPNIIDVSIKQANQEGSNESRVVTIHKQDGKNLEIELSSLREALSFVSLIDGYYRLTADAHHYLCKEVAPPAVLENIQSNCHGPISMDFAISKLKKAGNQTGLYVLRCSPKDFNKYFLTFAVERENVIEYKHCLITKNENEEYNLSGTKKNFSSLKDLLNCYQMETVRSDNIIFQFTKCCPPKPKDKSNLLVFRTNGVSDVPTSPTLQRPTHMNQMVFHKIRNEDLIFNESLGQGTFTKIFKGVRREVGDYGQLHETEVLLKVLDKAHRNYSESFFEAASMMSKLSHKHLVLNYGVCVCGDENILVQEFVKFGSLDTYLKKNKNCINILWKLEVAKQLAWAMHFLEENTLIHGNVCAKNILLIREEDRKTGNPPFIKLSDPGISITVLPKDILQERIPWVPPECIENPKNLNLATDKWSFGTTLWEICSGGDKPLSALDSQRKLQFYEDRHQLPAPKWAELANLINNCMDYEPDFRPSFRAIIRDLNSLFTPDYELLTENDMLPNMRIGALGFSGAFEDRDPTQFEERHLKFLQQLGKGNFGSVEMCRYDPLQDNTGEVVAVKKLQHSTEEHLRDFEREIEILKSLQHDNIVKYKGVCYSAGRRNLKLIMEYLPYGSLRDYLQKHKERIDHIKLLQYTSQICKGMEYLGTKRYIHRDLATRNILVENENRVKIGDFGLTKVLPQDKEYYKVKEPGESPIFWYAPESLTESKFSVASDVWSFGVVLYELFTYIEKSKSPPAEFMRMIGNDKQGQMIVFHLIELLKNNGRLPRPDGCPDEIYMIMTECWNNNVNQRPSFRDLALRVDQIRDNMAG
Sequence of Mast/stem cell growth factor receptor Kit (Homo sapiens) (P10721 whole entry): as the sequence (P10721 whole entry T670I) above, with I670T counted along it
Sequence of Mast/stem cell growth factor receptor Kit (Homo sapiens), P10721 [D816V] (P10721 whole entry D816V): as the sequence (P10721 whole entry T670I) above, with I670T, D816V counted along it

Turning to `COc1cc2ncn(-c3cc(OCc4ccccc4S(C)(=O)=O)c(C#N)s3)c2cc1OC`, the inhibition in [1] was 11.5%; in test [2], 3.78%; in [3], 5.39%; in test [4], 2.72%; in test [5], 29.4%; in test [6], 5.19%. For the same molecule, the inhibition in test [7] was determined as 55%; in test [8], 25.6%; in test [9], 67.3%; in [10], 5.42%; in test [11] it was 7.97%; in [12], 2.49%. In addition, the inhibition in [13] was determined as 5.22%; in test [14] it was 3.82%; in test [15], 2.96%; in [16], 0.98%; in [17], 23.3%; in test [18], 69.2%. The inhibition in test [19] is 4%.
For `CN1CCN(C(=O)c2ccc(NC(=O)Nc3ccc(N(C)c4ccnc(Nc5ccc(CS(C)(=O)=O)cc5)n4)cc3)cc2)CC1`, the inhibition was 38.7% in [1]; 2.49% in test [2]; 20.6% in test [3]; 3.54% in test [4]; 49.7% in test [5]; -1.34% in test [6]. In addition, the inhibition in test [7] was 26.2%; in test [8] it was 21.4%; in test [9] it was 69.2%; in test [10] it was 65.6%; in [11] it was 88.5%; in [12], 1.27%. In addition, the inhibition stood at 2.73% in [13]; 10.6% in test [14]; 58.7% in test [15]; 75.1% in test [20]; 93.2% in [16]; 5.01% in test [17]. Moreover, the inhibition stood at 23.9% in [18] and 2.61% in test [19].
`COC(=O)c1cncc(/C=C/c2c(C)cc(O)cc2C)c1`: the inhibition in test [1] is 1.55%; in test [2], 2.46%; in [3], 4.21%; in [4] it was 0.81%; in [5], 2.05%; in [6], -1.76%. Moreover, the inhibition worked out at 0.99% in test [7]; 2.37% in [8]; 4.91% in [9]; 32.9% in test [10]; 83.5% in test [11]; 4.37% in test [12]. Also, the inhibition in test [13] was determined as 7.02%; in test [14], 2.73%; in test [15] it was 0.94%; in test [20], 4.65%; in [16], 41.8%; in test [17], 5.78%. The inhibition is 30.5% in test [18] and 3.77% in [19].
Take `Nc1nccc(C#Cc2cncnc2Nc2ccc(OCc3cccc(F)c3)c(Cl)c2)n1`: the inhibition was determined as 3.09% in [1]; 2.03% in test [2]; 2.27% in [3]; 1.73% in test [4]; 1.57% in test [5]; 0.41% in test [6]. Moreover, the inhibition in test [7] is 4.42%; in test [8], 6.4%; in test [9] it was 10.6%; in [10], 3.65%; in test [11] it was 2.68%; in [12] it was 3.2%. Further, the inhibition is 2.1% in [13]; 1.97% in test [14]; 1.54% in test [15]; -1.72% in test [20]; 1.13% in test [16]; 1.54% in test [17]. Further, the inhibition is 8.03% in [18] and 3.49% in test [19].
Take `OCc1ccc(-c2nc(-c3ccccn3)c(-c3ccc4c(c3)OCO4)[nH]2)cc1`: the inhibition was 2.5% in test [1]; 3.55% in test [2]; 3.24% in test [3]; 2.17% in [4]; 3.4% in test [5]; -1.9% in [6]. In addition, the inhibition in test [7] is 0.74%; in test [8], 7.67%; in test [9], 6.53%; in test [10], 13.1%; in [11], 3.32%; in [12] it was 4.26%. Besides, the inhibition was 1.86% in test [13]; 3.18% in test [14]; 0.71% in [15]; -1.45% in test [20]; 2.83% in test [16]; 4.57% in test [17]. The inhibition is 6.53% in test [18] and 3.45% in [19].
